From PubChem
BL2 CD40 inh: CD40 pathway inhibition in BL2 cells; AID 1053188; inhibition, % at 10 µM; BL2 NF-kB luciferase reporter, CD40L-induced, 4 h; 0.94% of 83,000 active;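 active = mean inhibition of at least 50% with a set share of replicates also reaching that level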;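 note: 0% = neutral control wells and 100% = IKK inhibitor VII at 50 µM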
* = called active by the depositor; ! = not active in a repeat; [ ] = dose if it differs, or a comment. This is one part of a sample in which hits are shown more often than they occur.

SMILES	BL2 CD40 inh
O=C1CC(=O)OC(c2ccc([N+](=O)[O-])cc2)O1	86*
Cc1ccc(-c2cc(-c3ccccc3)c(C#N)c(N)n2)o1	46*
COc1ccc(C(=O)NNC(=O)CCc2nc3ccccc3c(=O)[nH]2)cc1	-3
COc1ccc(CN(CCC(c2ccccc2)C2CCOC(C)(C)C2)C(C)=O)cc1 (stereo not given)	-5
COc1cccc2cc(C(=O)Nc3ccc(F)cc3)c(=Nc3ccc(C(=O)O)cc3)oc12	-31
N#C[C@H]1[C@H](c2ccc(C#Cc3cccc(F)c3)cc2)[C@@H](CO)N1C(=O)C1CCC1	55*
CC(=O)N1CCN2C(=O)C1CCCC(=O)c1cc(C3CCCCC3)ccc12 (stereo not given)	29
O=C(OCC(=O)N1CCN(c2ccccc2)CC1)c1cccs1	-44
CC(C)NC(=O)Nc1ccc2c(c1)C(=O)N([C@@H](C)CO)C[C@H](C)[C@H](CN(C)C(=O)c1ccncc1)OCCCC[C@H](C)O2	-6
N#CCSc1nc2ccccc2o1	11
COc1ccccc1CN1[C@H](CO)[C@H]2c3ccccc3N(C(=O)C3CCCC3)C[C@H]21	1
CC(C)N1CCN(Cc2cn[nH]c2C2CCCCC2)CC1CCO (stereo not given)	7
O=C(Nc1ccc(Cc2ccncc2)cc1)C1CC1	2
Cc1ccc(NC(=O)CNC(=O)c2cccc(C)c2)nc1	58*
O=C(c1ccc([N+](=O)[O-])o1)N1CCN(c2nc3c(Cl)cccc3s2)CC1	14
O=C(COc1cccnc1[N+](=O)[O-])c1ccc(Cl)s1	92*
O=C(COC(=O)c1ccco1)Nc1ccc2c(c1)OCCO2	-65
O=C(CCCN1C(=O)c2cccnc2Oc2ccc(Cl)cc21)N1CCCCC1	14
O=C(Cc1ccncc1)Nc1ccc2c(c1)[C@@H]1C[C@@H](CC(=O)N3CCc4ccccc4C3)O[C@H](CO)[C@@H]1O2	4[25 µM]
Cc1ccc(S(=O)c2ccc([N+](=O)[O-])c3nonc23)cc1 (stereo not given)	87*
c1nc(N2CCOCC2)c2[nH]cnc2n1	9
C[C@H](CO)N1C[C@H](C)[C@@H](CN(C)C(=O)Nc2ccc(-c3cccs3)cc2)OCc2cnnn2CCCC1=O	-31[25 µM]
Nc1nc(N)c2cc(Sc3cccc(C(F)(F)F)c3)ccc2n1	31
O=C(NCc1ccco1)c1ccccc1NS(=O)(=O)c1ccc2c(c1)OCCO2	7
Cc1ccc(S(=O)(=O)CC(=O)N2CCN(c3ccc([N+](=O)[O-])cc3)CC2)cc1	22
SMILES	BL2 CD40 inh
O=C(Nc1ccc(C(F)(F)F)cc1)N1C[C@@H]2N[C@H](C1)C2c1ccc(-c2ccccc2)cc1 (stereo not given in full)	70*!
COc1cccc(CN(C)C(=O)C23CC4CC(CC(NC(C)=O)(C4)C2)C3)c1OC	5
Cc1ccc2cccc(Oc3ncnc4scc(-c5ccccc5)c34)c2n1	13
CC(=O)NC(CC(C)C)C(=O)NC(Cc1ccccc1)C(=O)CCl (stereo not given)	-3
C[C@H]1CN([C@@H](C)CO)C(=O)c2c(c3ccccc3n2C)-c2ccccc2CO[C@@H]1CN(C)S(=O)(=O)c1cccc(F)c1	5
COc1ccc(OCc2ccc(C(=O)N3CCOCC3)cc2)cc1	-23
O=C(Nc1ccc(NC(=O)c2ccccc2F)cc1)c1cccs1	-23
CCCCCCCCCC[n+]1cccc2c3ccccc3ccc21	94*
Cc1ccc(S(=O)(=O)NNC(=O)C2CCN(Cc3ccccc3)CC2)cc1	21
c1ccc2oc(C3=NNC(=NC4CC4)SC3)cc2c1	66*
c1ccc(OCCNc2ccn3nc(-c4ccccc4)cc3n2)cc1	-62
O=C(NC1CC1)c1ccc(-c2nc3ccccc3s2)s1	75*
C(=C\c1ccc2ccccc2n1)/c1ccccc1	28
CC(C)NC(=O)N(C)C[C@@H]1OCc2cnnn2CCCC(=O)N([C@H](C)CO)C[C@H]1C	-3
Cc1cc(N)c2ccccc2n1	3
COc1ccccc1OCC(=O)O	7
CS(=O)(=O)Nc1ccc(Br)cc1	5
CCOC(=O)c1c(C)n(C)c2ccc(O)c(CN3CCN(C)CC3)c12	16
C[C@@H]1CN([C@H](C)CO)C(=O)c2c(c3ccccc3n2C)-c2ccccc2CO[C@@H]1CN(C)S(=O)(=O)c1ccc([N+](=O)[O-])cc1	22[25 µM]
COc1cc2c(cc1OC)C1Cc3ccc(OC)c(OC)c3CN1CC2 (stereo not given)	-15[25 µM]
O=C(O)c1ccc(-n2nc(C(F)(F)F)c3c2CCCC3)cc1	-3
CCCNC(=O)N1[C@H](C#N)[C@H](c2ccc(C#Cc3cccc(F)c3)cc2)[C@H]1CO	77*[25 µM]
COCCn1c(CN2CCN(C)CC2)nc2c1c(=O)n(C)c(=O)n2C	7
CCn1c(C(=O)N2CCC(Cc3ccccc3)CC2)cc2sccc21	6
CC(=O)N(C)c1ccc(NS(=O)(=O)Cc2ccccc2)cc1	8
SMILES	BL2 CD40 inh
COc1ccc2c3c([nH]c2c1)[C@@H](CO)N(C(=O)Nc1ccc(F)cc1)CC31CN(Cc2cc(F)ccc2F)C1	40[25 µM]
Cc1ccc(S(=O)(=O)CCC(=O)N(CCCN2CCOCC2)c2nc3ccccc3s2)cc1	96*
COc1ccc2nc(C)[nH]c(=O)c2c1	3
COc1ccc(Cc2noc(COc3ccc(Cl)cc3)n2)cc1	2
C[C@H](CO)N1C[C@H](C)[C@H](CN(C)Cc2ccc(C(=O)Nc3ccccc3N)cc2)Oc2c(NS(=O)(=O)c3ccc(Cl)cc3)cccc2C1=O	-33[25 µM]
COC(=O)c1cc(NCc2ccc3c(c2)OCO3)ccc1N1CCOCC1	6
O=C(CCN1C(=O)c2ccccc2S1(=O)=O)Nc1ccc2c(c1)OCCO2	-19
Cc1ccccc1S(=O)(=O)N1C[C@@H]2N[C@H](C1)C2c1ccc(-c2cccc(C#N)c2)cc1 (stereo not given in full)	54*![25 µM]
CC(C)(C)NCC(=Cc1ccccc1)C(=O)c1ccccc1	52*
COc1ccc(C(=O)NCC(=O)NCCc2c[nH]c3ccccc23)cc1OC	17
N#C[C@H]1[C@@H](c2ccc(C#Cc3cccc(F)c3)cc2)[C@@H](CO)N1C(=O)C1CCCC1	1
CCNC(=O)COC(=O)c1ccc(-c2nc3ccccc3s2)s1	-56
CCN(CC)CCOc1cccc(C(C)C)c1	-6
C[C@H]1CN([C@@H](C)CO)C(=O)c2c(c3ccccc3n2C)-c2ccccc2CO[C@H]1CN(C)C(=O)Nc1cccc(C(F)(F)F)c1	55*[25 µM]
Cc1ccc(C(=O)NCCCC(=O)O)o1	14
CC(=O)c1cc(-c2ccccc2)[nH]c1N1CCOCC1	-11
Cc1cc(C)nc(NC(=O)CN2C(=O)c3ccccc3S2(=O)=O)n1	4
O=C(Cc1ccncc1)Nc1ccc2c(c1)[C@H]1C[C@H](CC(=O)N3CCc4ccccc4C3)O[C@@H](CO)[C@H]1O2	1[25 µM]
CN(Cc1ccccc1)C(=O)COC(=O)c1cncc(Br)c1	-4
Cc1ccc(C(=O)N/N=C2\CCSC2)cc1[N+](=O)[O-]	-5
N#C[C@H]1[C@@H](c2ccc(C#CC3(O)CCCC3)cc2)[C@@H](CO)N1C(=O)C1CC1	-3
COc1ccc(CC(=O)OCC(=O)NC2CCCCC2)cc1OC	3
CN1C(=O)/C(=N\OC(=O)c2cccc3ccccc23)c2ccccc21	99*
COCCCNC(=O)c1cc(C(=O)c2c(-c3c(Cl)cccc3Cl)noc2C)c[nH]1	7
O=C(Nc1ncccc1O)c1cc2ccccc2o1	-9
O=C(c1cccs1)N1CCN(c2nc3ccccc3s2)CC1	-19
